VP16 counter: counter-screen for ROR gamma inhibitors: Gal4-VP16 reporter; Drosophila S2 Gal4-VP16 UAS-luciferase, luminescence, 20 h; Potency, µM (top dose mostly 53.6 µM), for the others: top-dose activity, negative = inhibition, most hits filed as inhibitors; 310,000 tested, 3.5% active; AID 2546;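 note: Gal4-VP16 expression switched on by copper sulfate through the metallothionein promoter; potency is the fitted concentration of half-maximal effect; % is set by controls: 0 for no effect and ±100 for the full control effect; nearly all actives have a fitted effect of over 50% in size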
SW480 rereplic: induces DNA re-replication in SW480 colon adenocarcinoma cells; AID 624297; 340,000 tested, 1.8% active; Potency, µM (series often up to 46.1 µM), for inactives: top-dose re-replication activation, hits mostly activators; SW480 DNA re-replication, Hoechst DNA content imaging, 48 h; note: potency is the fitted concentration of half-maximal effect; % of control where 0% means no effect; nearly all actives have a fitted effect of over 55% in size
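Image-based DNA-content assay: after two days of treatment, nuclei were labelled with the DNA dye Hoechst and imaged, and hits were compounds raising the count of nuclei showing high fluorescence intensity.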
MCF10A rereplic: induces DNA re-replication in MCF 10a normal breast cells | 350,000 tested, 2.9% active | Potency, µM (highest dose often 46.1 µM), without a hit: at the highest dose activity, positive = re-replication, usual class: activators | AID 624296 | MCF 10A DNA re-replication, Hoechst nuclear intensity, 48 h; note: potency is the fitted concentration of half-maximal effect; % of control where 0% means no effect; nearly all actives have a fitted effect of over 50% in size
IL-1B inflam inh: blocks inflammasome-driven IL-1 beta release; activity change, % at 57.5 µM; 360,000 tested, 4.7% active; AID 743279; THP-1 LPS/ATP IL-1B secretion, AlphaLISA, 16 h; hits give low values; in the data active = activity change below about -50%; inconclusive = mostly about -30% to -49%; note: % is set by controls: 0 for no effect and ±100 for the full control effect
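THP-1 cells pretreated 1 hr with compounds (up to 57.5 uM final), then stimulated with LPS (250 ng/mL final) plus ATP (1.25 mM final); secreted IL-1B measured by AlphaLISA after 16 hr, decreased signal indicating inhibition.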
RORgamma inh: inhibitors of mouse ROR gamma transcriptional activity. P51450. Drosophila S2 Gal4-RORgamma UAS-luciferase reporter, 20 h. 310,000 tested, 5.4% active. Potency, µM (doses to about 53.6 µM), without a hit: top-dose activity change, negative = inhibition, most hits filed as inhibitors; note: potency is the fitted concentration of half-maximal effect; % is set by controls: 0 for no effect and ±100 for the full control effect; nearly all actives have a fitted effect of over 60% in size
Target sequence (P51450 whole entry, looked up, the tested form may be a part): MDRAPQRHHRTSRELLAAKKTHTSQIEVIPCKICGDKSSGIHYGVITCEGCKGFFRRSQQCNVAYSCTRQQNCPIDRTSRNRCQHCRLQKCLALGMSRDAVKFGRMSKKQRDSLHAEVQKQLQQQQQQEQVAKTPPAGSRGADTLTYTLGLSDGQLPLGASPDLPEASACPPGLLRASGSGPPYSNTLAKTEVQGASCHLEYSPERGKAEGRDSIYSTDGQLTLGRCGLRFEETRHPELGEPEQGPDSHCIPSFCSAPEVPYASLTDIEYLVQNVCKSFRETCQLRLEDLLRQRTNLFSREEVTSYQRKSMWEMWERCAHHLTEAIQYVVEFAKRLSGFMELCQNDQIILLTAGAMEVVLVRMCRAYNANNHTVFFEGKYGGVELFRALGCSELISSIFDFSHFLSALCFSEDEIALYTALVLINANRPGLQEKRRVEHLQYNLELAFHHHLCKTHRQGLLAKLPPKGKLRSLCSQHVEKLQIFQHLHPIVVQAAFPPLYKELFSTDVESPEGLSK
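Drosophila Schneider cells stably carrying a metallothionein-driven Gal4 DBD–ROR gamma fusion and a UAS-Photinus luciferase reporter were exposed to compound for 1 hr, then induced with copper sulfate (700 uM final) for 20 hr at ambient temperature before luminescence reading.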
* = called active by the depositor; i = inactive; ? = inconclusive; · = not tested or not shown; [ ] = dose if it differs, or a comment. In the library only some 11% were active in any assay of this set; here they are far more common. Unless noted, calls come from the whole dose curve; as a rule, active = well fitted curve in the direction sought with a large enough effect; inconclusive = small, poorly fitted or top-dose-only effect, or another doubt; inactive = no such curve, though single readings can be large; an effect the other way counts as inactive or inconclusive.

SMILES | VP16 counter | SW480 rereplic | MCF10A rereplic | IL-1B inflam inh | RORgamma inh
Cc1ccc2nc(-c3ccccc3)cn2c1 | 2.8µM* | -17% | -4% | 0 | 1.6µM*
O=C(NCC1CCCO1)c1ccc(NC(=O)c2ccc(Br)cc2)cc1 (stereo unspecified) | · | -6% | -6% | · | ·
Cc1cccc(NNC(N)=S)c1C | ? | -3% | -6% | -7 | 10µM*
CC1(C(=O)O)CCC(C(=O)NNC(=O)c2ccccc2Cl)C1(C)C (stereo unspecified) | · | 0% | 4% | · | ·
O=C(NCCC1CCCCN1S(=O)(=O)c1ccccc1)C(=O)NC1CC1 (stereo unspecified) | · | 2% | 17% | -14 | ·
COc1ccc(CNc2nc(-c3c(C)noc3C)nc3ccccc23)c(OC)c1 | 8% | · | · | · | 12%
Cc1cc(/C=C2\SC(=S)NC2=O)c(C)n1-c1ccc(O)cc1 | -21% | 4% | ? | 0 | 21%
O=c1[nH]c(-c2ccccc2)ncc1OCc1ccccc1 | · | -8% | -4% | -7 | ·
COc1ccc(C2CC(c3ccccc3)=NN2c2ccc(S(N)(=O)=O)cc2)cc1OC (stereo unspecified) | -4% | 23µM* | 16µM* | -30 | 8%
COC(=O)c1ccc(C2c3[nH]c4ccccc4c3C[C@H]3C(=O)N(C4CCN(Cc5ccccc5)CC4)CC(=O)N23)cc1 (stereo partly specified) | -11% | 11% | 21% | 0 | 34%
O=C(CSc1nnc(-c2ccc(Cl)cc2)n1Cc1ccco1)Nc1ccc2c(c1)OCCO2 | 1% | 1% | ? | ? | ?
O=C(Nc1nc2ccccc2n1Cc1ccccc1)c1ccco1 | 2.5µM* | -5% | 1% | -12 | 2µM*
O=c1c(-c2ccc(F)cc2)nc2cnc(N3CCOCC3)nc2n1C[C@H]1CCCO1 | -4% | · | · | · | 3%
Cc1ccc(NC(=O)CSc2nc(N)cc(N)n2)cc1S(=O)(=O)N1CCOCC1 | -12% | 3.7µM* | ? | 21 | ?
Cc1ccc(S(=O)(=O)N(C)C)cc1NC(=S)NC(C)CCCC(C)C (stereo unspecified) | ? | -2% | ? | -73* | 18µM*
CSc1ncc(CN2CCc3c([nH]c4ccccc34)C2c2cccc(C)n2)cn1 (stereo unspecified) | -14% | 6% | -11% | 35 | 0%
COc1cccc([C@H]2Oc3ccc(OC)cc3/C(=N\O[C@@H]3O[C@H](COC(C)=O)[C@H](OC(C)=O)[C@H](OC(C)=O)[C@H]3OC(C)=O)[C@@H]2O)c1 | -1%[10 µM] | · | · | · | 9%[10 µM]
O=C(Nc1ccc2c(c1)OCCO2)c1ccc(Cl)c(Cl)c1 | -15% | -1% | 10% | ? | 23%
O=C1NC(=Nc2ccccc2Cl)S/C1=C\c1cccc([N+](=O)[O-])c1 | -2% | -7% | ? | -7 | ?
Cc1cc(-n2c(SCC(=O)Nc3ccc(Br)cc3)nc3n[nH]c(C)c3c2=N)ccc1Cl | 20µM* | 18µM* | 3.3µM* | 16 | ?
CC(C)C[C@@H](CC(=O)N[C@H](CC(=O)N[C@@H]1CCCC[C@H]1C(=O)N[C@H](CC(=O)N[C@@H](CCC(=O)O)CC(=O)O)Cc1c[nH]c2ccccc12)C(C)C)NC(=O)[C@@H]1CNCC[C@H]1N | 3% | · | · | · | 0%
CCCCOC1(c2ccccc2)NC(=S)NN=C1c1ccccc1 (stereo unspecified) | ? | · | · | · | 10µM*
NNc1nc2c(F)cc(F)cc2s1 | 18µM* | 0% | ? | -25 | ?
COc1cccc(NC(=O)/C=C/c2ccc([N+](=O)[O-])cc2)c1 | 7% | -119% | 27% | -24 | 1%
CCCCC(=O)N1CCN(c2nc3ccc(OCC)cc3s2)CC1 | -9% | -3% | 10% | 8 | 3%
SMILES | VP16 counter | SW480 rereplic | MCF10A rereplic | IL-1B inflam inh | RORgamma inh
CCCCC/C=N/NC(=O)c1[nH]c2ccc([N+](=O)[O-])cc2c1C | -10% | -8% | ? | -23 | ?
O=C(COC(=O)c1ccccc1C(=O)c1ccccc1)NCc1ccc(F)cc1 | 1% | -5% | -2% | -77* | -27%
COc1cc(/C=C2\N=C(c3ccccc3)NNC2=O)cc(OC)c1OC | -1% | 5.8µM* | 1.8µM* | 29 | -6%
COc1ccc(NC(=O)[C@H](Cc2c[nH]c3ccccc23)NC(=O)[C@@H]2Cc3ccccc3CN2)cc1 | 3% | ? | 15µM* | -24 | -14%
COc1ccc(C)cc1N(C(=O)c1ccc(C#N)cc1)C1=NC(C)(C)CS1 | -23% | 1% | -2% | 2 | -3%
Cc1nc(SCC(=O)NCC2CCCO2)c2cc(-c3ccccc3)sc2n1 (stereo unspecified) | · | -3% | 21µM* | -3 | ·
C=CCn1c(C)cc(C(=O)COC(=O)[C@@H](NC(=O)c2ccccc2Cl)C(C)C)c1C | 13µM* | -5% | -1% | 19 | 14µM*
COc1ccc(-n2c(=S)[nH]c3ccccc3c2=S)cc1 | 0.71µM* | 5% | 13% | 14 | 0.5µM*
CCOc1ccccc1NC(=O)CSc1cn[nH]n1 | · | -59% | 16µM* | -91* | ·
CSC1SCC2C(=O)N(C)C(C(C)C)C(=O)OCC(NC(=O)c3cnc4ccccc4n3)C(=O)NC(C)C(=O)N(C)C1C(=O)N(C)C(C(C)C)C(=O)OCC(NC(=O)c1cnc3ccccc3n1)C(=O)NC(C)C(=O)N2C (stereo unspecified) | · | -1% | 4% | -116* | ·
Cc1nn(-c2cc(C)c3ccccc3n2)c2c1C1C(C2)C1(C)C (stereo unspecified) | 18µM* | -1% | 2% | 26 | 0.71µM*
CC(=C/C(=O)O)/C=C/c1ccc([N+](=O)[O-])cc1 | 0% | -6% | 11% | -2 | 11%
CCCNc1nc2ccccc2c(=O)[nH]1 | 0% | -17% | -29% | -69* | 6%
CN(C)NC(=S)Nc1ccc(Cl)cc1 | 2.2µM* | -11% | ? | -3 | ?
CCCC(=O)Nc1ccc(-c2nc3ncccc3o2)cc1 | 0% | -6% | 9% | -26 | ?
COCCN1C(=O)CCC1(C)c1nnnn1-c1ccc2ccccc2c1 (stereo unspecified) | · | · | · | 47 | ·
Cc1cc(=O)n2ccccc2c1C#N | -1% | -10% | -4% | 6 | -4%
COc1ccc(CN2CCC(CO)(CCOc3ccccc3)CC2)cc1C | -6% | 0% | -3% | -72* | -25%
CCNC(=S)Nc1ccc(Oc2ccccc2)cc1 | · | 1%[9.22 µM] | -20% | -2 | ·
COc1ccc2nc(NC(=O)c3ccc([N+](=O)[O-])o3)sc2c1 | 11µM* | 7.3µM* | 4.6µM* | -88* | ?
Cc1cccc(N=NC(=S)NNc2cccc(C)c2)c1 | · | -2% | 2% | -29 | ·
Cc1cccc(C2Nc3ccccc3C(=O)N2CCc2ccccc2)n1 (stereo unspecified) | -8% | 5% | 18% | 2 | 20%
CCOc1ccc(S(=O)(=O)NCCC(=O)N2CCC(Cc3ccccc3)CC2)cc1 | -17% | -1% | 9% | -50* | 19%
CNC(=S)N/N=C(\C)c1ccc(-n2ccnc2)cc1 | ? | -36% | 8% | -11 | 8.9µM*
CCCC(=O)NC(NC(=S)Nc1ccc(S(N)(=O)=O)cc1)C(Cl)(Cl)Cl (stereo unspecified) | -3% | 2% | -2% | 10 | -3%
CCCC(=O)Nc1ncnc2c1ncn2C1OC2COP(=O)(O)OC2C1OC(=O)CCC (stereo unspecified) | 1% | -1% | 0% | · | 1%
Oc1ccc(NC(=S)Nc2ccc(F)cc2)cc1 | -6% | -3% | 4% | -1 | 25%
O=c1c2ccccc2[nH]c(=S)n1CCc1ccccc1 | 3.2µM* | -1% | 9% | 34 | 1.6µM*

From PubChem BioAssay
